Screening data: PubChem, National Center for Advancing Translational Sciences (NCATS)
D1 agonist: agonists of human D1 dopamine receptor | HEK293 T-REx D1 cells, calcium flux, agonist mode | activation, % at 2 µM | P21728 | 360,000 compounds, 1% hits; also: 0% is about no effect
Target sequence (P21728 whole entry, looked up): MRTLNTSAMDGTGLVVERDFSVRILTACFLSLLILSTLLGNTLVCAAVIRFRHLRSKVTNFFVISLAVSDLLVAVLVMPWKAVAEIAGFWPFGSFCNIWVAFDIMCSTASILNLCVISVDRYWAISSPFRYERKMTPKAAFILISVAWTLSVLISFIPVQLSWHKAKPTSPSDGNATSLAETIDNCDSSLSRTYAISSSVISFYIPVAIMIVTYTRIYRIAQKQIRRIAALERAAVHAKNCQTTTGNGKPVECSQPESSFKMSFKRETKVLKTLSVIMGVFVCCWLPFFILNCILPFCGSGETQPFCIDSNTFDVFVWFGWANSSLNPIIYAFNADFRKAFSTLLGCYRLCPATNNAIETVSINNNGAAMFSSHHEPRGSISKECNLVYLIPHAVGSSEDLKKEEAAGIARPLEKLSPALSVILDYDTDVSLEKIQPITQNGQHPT
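Agonism was scored from calcium flux recorded over 180 s (1 read/s) after pintool compound addition, following a 10-cycle baseline. Cells were inducible force-coupled HEK293 TREx D1, plated overnight at 30 C and loaded with no-wash calcium dye.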
D1 potentiator: enhances dopamine response at the human D1 receptor; 360,000 compounds, 0.036% hits; HEK293 TREx D1 cells, calcium flux, dopamine EC20 potentiation; P21728; potentiation, % at 10 µM; in the data active = potentiation above about 30%; also: 0% is about no effect
D1 antagonist: human D1 dopamine receptor antagonism | P21728 | HEK293 TREx D1 cells, calcium flux, dopamine EC80; stronger effect = lower value | activity change, negative = inhibition, % at 10 µM | 360,000 compounds, 3.2% hits | AID 504652; in the data active = activity change below about -30%; also: % is scaled to controls: 0 for no effect and ±100 for the full control effect
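Tetracycline-induced HEK293 T-REx cells with force-coupled D1 receptor were loaded with a no-wash calcium dye. Compound was added after a 10 s baseline and read kinetically for 180 s; EC80 dopamine was then added and calcium flux followed another 180 s.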
TRHR enhancer: allosterically enhances the human TRH receptor; P34981; TRHR cells, fluo-8 calcium fluorescence, EC20 TRH enhancement; enhancement, % at 2 µM; 360,000 compounds, 0.66% hits; AID 493056; in the data active = enhancement above about 30%; also: 0% is about no effect
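Enhancer read-out: after compound pinning and an initial kinetic agonist-mode read, an EC20 of TRH (10 nM final) was injected and fluo-8 calcium signal (Ex 480/Em 530) followed at 1 s/cycle for 100 cycles in TRHR-expressing cells.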
TRHR ag: TRH receptor (human) agonism. TRHR cells, calcium flux fluo-8, FDSS agonist mode. P34981. activation, % at 2 µM. 360,000 compounds, 0.18% hits; also: 0% is about no effect
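Steps: seed TRHR cells overnight; add fluo-8 no-wash Ca dye, RT 30 min–1.5 h; record 10 s baseline; pin-transfer compounds; monitor fluorescence 1 cycle/s for the agonist window. Calcium increases flag candidate agonists.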
* = called active by the depositor; x = no result shown. Hits are enriched below; roughly 4.7% of the tested compounds scored in any of these assays. Rule as the data show it, unless noted: active = activation above about 30%; inactive = the rest.

SMILES | D1 agonist | D1 potentiator | D1 antagonist | TRHR enhancer | TRHR ag
COc1ccc(Cc2nnc(NC(=O)CSc3ccc(C)cc3)s2)cc1OC | 224* | 6 | -1 | 9 | 0
O=C(O)c1ccc(S(=O)(=O)NCc2cccnc2)cc1 | 2 | -2 | 2 | 35* | 0
O=C(CCc1ccccc1)N1CCN(S(=O)(=O)c2cccs2)CC1 | 3 | -3 | -40* | 0 | 0
COc1ccc(OC)c(NC(=O)CN2C(=O)NC3(CCCc4ccccc43)C2=O)c1 (stereo unspecified) | -1 | -1 | 2 | -3 | 0
Cc1nc2ccn(Cc3cccs3)c(=O)c2cc1C(=O)Nc1ccccc1 | -1 | 3 | 3 | 6 | -1
Cc1cc(C(=O)Nc2ccccc2C(=O)O)ccc1NC(=O)COc1ccccc1Cl | 0 | -1 | -2 | 35* | -1
CCc1ccc2nc(N3CCC(C(=O)NCCC(C)C)CC3)sc2c1 | 1 | 0 | 9 | 0 | 0
Cc1nn(Cc2ccc(C(=O)Nc3ccccc3C(F)(F)F)o2)c(C)c1Br | 24 | -5 | -65* | -8 | 1
O=C(NCCCc1ccccc1)c1ccc(F)cc1 | 1 | 3 | -11 | -3 | -2
Cn1c(=O)c2sccc2n2c(CCCC(=O)NC3CCCCC3)nnc12 | 0 | -2 | -2 | 5 | 1
CCOC(=O)c1cc(S(=O)(=O)N2CCN(c3cc(Cl)ccc3C)CC2)[nH]n1 | 0 | -1 | -7 | 4 | 0
Cc1onc(-c2ccccc2)c1C(=O)NNC(=S)NC(=O)/C=C/c1ccccc1 | 34* | -3 | -8 | 14 | 5
CCC(C)NC(=O)c1ccc(Cn2c(=O)c3cccn3c3cccnc32)cc1 (stereo unspecified) | 3 | 5 | -17 | 11 | 0
CCOc1ccccc1C(=O)NCC(=O)N(C)Cc1ccccc1C | 6 | -4 | -43* | -6 | 0
CCn1c(=O)c2ccccc2n(Cc2cccc(C)c2)c1=O | -1 | -7 | -32* | -1 | 0
COc1ccc(NC(C)=O)cc1S(=O)(=O)N(C)Cc1c(C)nn(-c2ccccc2)c1C | 2 | -10 | -33* | 1 | 0
CCOc1ccc(NC(=O)c2cnn3c2NC(C)=C(C(=O)Nc2ccc(Cl)cc2)C3c2ccc(OC)c(OC)c2)cc1 (stereo unspecified) | 2 | 3 | -20 | 7 | -1
CCOC(=O)CNc1ncnc2c1nnn2C | -2 | 0 | x | -8 | 1
Oc1[nH]c2ccc(Br)cc2c1N=Nc1ccc(F)cc1 | 56* | -14 | 12 | -4 | 22
COc1ccccc1NC(=O)c1ccc2oc(=O)c(S(=O)(=O)c3ccccc3)cc2c1 | -1 | -2 | -56* | -5 | 0
COc1ccc(CNc2nc(-c3cccnc3)nn2S(C)(=O)=O)cc1 | 4 | -2 | -31* | -6 | -1
O=C(CCN1CCN(c2ccccc2F)CC1)Nc1cccc(F)c1 | 10 | -6 | -43* | 5 | 0
CCOC(=O)c1c(C)oc2ncnc(N3CCN(c4ccccc4)CC3)c12 | -1 | 1 | -45* | 3 | -2
Cc1ccccc1OCC(=O)Nc1ccc(Cc2ccncc2)cc1 | 16 | -3 | -44* | 2 | 0
CC(=O)N1CCC2(CC1)OC(=O)C(C)=C2C(=O)NCc1cccc(Cl)c1 | 2 | 0 | 9 | -3 | 0
SMILES | D1 agonist | D1 potentiator | D1 antagonist | TRHR enhancer | TRHR ag
COc1ccc(OCCSc2ncccn2)cc1 | 2 | 1 | -6 | 31* | -1
Cc1ccc(NC(=O)c2c(C)nc3sc(C(=O)NC4CCCC4)c(N)c3c2-c2ccco2)c(C)c1 | 1 | -2 | 15 | 1 | -1
COc1cccc(/C=C/C(=O)c2ccc(NS(=O)(=O)c3ccc(C)cc3)cc2)c1 | 3 | -4 | -60* | 5 | 0
COc1ccccc1N1CCN(C(=O)Cc2c(C(=O)O)c(C)cn2C)CC1 | 1 | -2 | -4 | 2 | 0
COc1ccc(N2CCN(C(CNC(=O)C(=O)NCCc3ccccc3)c3cccnc3)CC2)cc1 (stereo unspecified) | 2 | -5 | -8 | -8 | 0
Cc1ccccc1C(=O)NNC(=O)/C=C\C(=O)O | 2 | -1 | -2 | -10 | -1
COc1cccc(CNC(=O)Nc2cc(C(=O)NCc3cccc(F)c3)ccc2N2CCCC2)c1 | 1 | 2 | 3 | -4 | -1
O=c1c2ccccc2n2c(-c3ccc(Cl)cc3)nnc2n1CCc1ccccc1 | 4 | -2 | 3 | 0 | -1
CCOC(=O)C1=C(O)/C(=C/c2ccccn2)SC1=Nc1ccc(Cl)cc1 | 2 | -7 | -33* | 12 | 0
Cc1ccc2[nH]c3c(N4CCN(Cc5ccccc5)CC4)ncnc3c2c1 | 5 | 3 | -37* | -1 | 1
O=C(COn1nnc2ccc(Cl)cc21)NCc1ccccc1 | 1 | -9 | -34* | 0 | 0
Cc1ccc(CN(C)C(=O)c2cc(Br)c(Br)s2)o1 | 1 | -6 | -35* | 25 | 0
Cc1ccc(C23CC4CC(CC(NC(=O)NCCN(C)C)(C4)C2)C3)cc1 | 6 | -5 | 10 | -2 | 0
CC(C)n1c(-c2ccc(N(C)C)cc2)nc2ccccc21 | 4 | -12 | -43* | 4 | 0
Cc1ccc(NC2=C/C(=N/S(=O)(=O)c3cccs3)c3ccccc3C2=O)cc1C | -2 | 0 | -45* | 20 | 2
O=C(Cn1ccc2cc(S(=O)(=O)N3CCCCCC3)ccc21)NCCc1ccccc1Cl | 1 | 6 | -3 | 1 | 1
CC(C)(C)C(=O)c1sc2nc(-c3cccs3)cc(C(F)(F)F)c2c1N | 0 | -1 | -5 | 9 | 0
Cc1ccc(Cl)cc1NS(=O)(=O)c1ccc(-n2cccn2)cc1 | 13 | -10 | -30* | 0 | 0
Cc1cc(C)c(S(=O)(=O)N2CCCCC2)cc1N(C)S(=O)(=O)c1ccc(Cl)cc1 | 3 | 4 | -31* | -4 | 0
CS(=O)(=O)c1ccc(Cl)c(C(=O)NC2CCSc3ccccc32)c1 (stereo unspecified) | 1 | -9 | -45* | -1 | 0
COc1c(Cl)cccc1NC(=O)c1c(NC(=O)Cc2ccccc2)sc2c1CCCC2 | 1 | -6 | 5 | -1 | 0
Cc1ccc(CN2CCC(CO)(CC3CCCCO3)CC2)o1 (stereo unspecified) | 0 | 5 | 7 | 14 | 0
Cc1ccc(C(=O)c2cc3c(cc2N)OCCO3)cc1 | -1 | -5 | -76* | 0 | 0
COc1ccc(CCNC(=O)c2cc(-c3cc(Cl)ccc3O)n[nH]2)cc1OC | 7 | -7 | -32* | -1 | 1
CCN1C(=O)C(CC(=O)Nc2ccc(OC)cc2)N(CCCN2CCN(c3ccc(F)cc3)CC2)C1=S (stereo unspecified) | 11 | -6 | -43* | 0 | 1
O=C(N/N=C/c1c(O)n(-c2ccc(Cl)cn2)c(=O)c2ccccc12)C1CC1 | 1 | 2 | 4 | 5 | 2
CCCCCCN(C(=O)CCCCCN1C(=O)NC(c2ccc(C(C)(C)C)cc2)C(C(=O)OCc2ccccc2)=C1C)C(C(=O)NCCCC)c1ccc(OCC(=O)OC)c(C(=O)OC)c1 (stereo unspecified) | 17 | -5 | -13 | -5 | 3
